Screening data from PubChem.
Hits are enriched below; roughly 1.6% of the tested compounds scored in any of these assays.
KCNQ2 block – rat KCNQ2 potassium channel inhibitors, primary screen, cell-based, CHO-K1, FluxOR thallium flux, B-score | 310,000 tested, 1.1% active | 20 min; stronger effect = lower value | B-score at 10 µM | AID 2156, 2009 | Potassium voltage-gated channel subfamily KQT member 2 (Rattus norvegicus), O88943;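 active means fluorescence ratio B-score at most minus 3 library SDs, with starting brightness B-score within 2 library SDs, cut at about -5.5 in these data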
Target sequence (O88943 whole entry, looked up): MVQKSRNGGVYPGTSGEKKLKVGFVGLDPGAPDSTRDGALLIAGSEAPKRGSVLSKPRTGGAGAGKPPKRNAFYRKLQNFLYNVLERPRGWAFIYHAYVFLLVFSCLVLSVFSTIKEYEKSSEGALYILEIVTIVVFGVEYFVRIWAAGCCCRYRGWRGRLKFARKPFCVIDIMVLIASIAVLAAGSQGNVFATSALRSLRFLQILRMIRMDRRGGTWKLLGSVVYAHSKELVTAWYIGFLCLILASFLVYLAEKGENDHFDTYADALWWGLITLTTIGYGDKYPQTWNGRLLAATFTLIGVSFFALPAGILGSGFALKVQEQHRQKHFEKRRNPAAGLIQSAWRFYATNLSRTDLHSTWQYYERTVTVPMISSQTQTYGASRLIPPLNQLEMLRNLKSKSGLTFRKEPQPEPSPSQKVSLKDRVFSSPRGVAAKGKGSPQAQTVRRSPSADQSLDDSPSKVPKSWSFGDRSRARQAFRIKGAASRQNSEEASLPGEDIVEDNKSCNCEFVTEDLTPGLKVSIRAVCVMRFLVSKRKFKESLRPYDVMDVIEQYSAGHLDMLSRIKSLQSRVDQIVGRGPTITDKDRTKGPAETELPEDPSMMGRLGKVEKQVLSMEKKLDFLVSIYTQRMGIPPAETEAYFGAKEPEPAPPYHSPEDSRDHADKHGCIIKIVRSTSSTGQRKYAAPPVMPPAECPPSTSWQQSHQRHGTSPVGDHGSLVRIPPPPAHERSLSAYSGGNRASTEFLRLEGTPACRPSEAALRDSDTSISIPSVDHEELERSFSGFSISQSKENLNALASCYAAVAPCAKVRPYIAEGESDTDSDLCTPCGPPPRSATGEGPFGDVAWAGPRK
KCNQ2 enhance – potentiators of rat KCNQ2 potassium channel | Potassium voltage-gated channel subfamily KQT member 2 (Rattus norvegicus), O88943 | CHO-K1 KCNQ2, FluxOR thallium flux fluorescence; stronger effect = higher value | B-score at 10 µM | 310,000 tested, 0.54% active | AID 2239, 2010;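 active means fluorescence ratio B-score at least 3 SD of library B-scores, with initial fluorescence B-score within 3 of them, cut at about 5.3 in these data; same plate scores as AID 2156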;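 further: B-score of peak minus minimum over baseline fluorescence ratio after K+ and Tl+ stimulus; positive B-score means potentiation of KCNQ2 with more thallium influx and brighter signal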
Kir21 conf inh – mouse Kir2.1 channel blockers, retest, confirmation, cell-based, FluxOR thallium flux, duplicate. shares compounds with KCNQ2 enhance. Kir2.1-expressing cells, FluxOR thallium flux fluorescence; stronger effect = lower value. Tl flux remaining, % of negative control (stronger effect = lower value), % at 10 µM. 2,300 tested, 41% active;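 active means Primary-screen hit whose thallium flux fell at least 3 control SD below untreated wells in both duplicates, with normal baseline fluorescence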
HEK293 Tl flux – alters thallium flux in parental HEK293 cells, Kir2.1 counter-screen; shares compounds with KCNQ2 enhance; FluxOR thallium flux fluorescence; 0% = unstimulated blank wells; FluxOR signal as % of negative control (100 = no effect), % at 10 µM; 2,300 tested, 19% active; AID 2105;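 active means dye signal at least 3 control SD above or below untreated wells in both duplicates, raw fluorescence within 3, either direction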;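 further: percent is based on the flux ratio of peak minus minimum fluorescence over baseline F0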
CHO-K1 Tl ctr – nonspecific thallium flux increase in parental CHO-K1, confirmation, counter-screen for KCNQ2 potentiator project, cell-based, FluxOR thallium flux, duplicate; 1,200 tested, 43% active; parental CHO-K1 cells, FluxOR thallium flux fluorescence; zero = vehicle mean+3SD, 100% = vehicle-minus-blank window; shares compounds with KCNQ2 enhance; AID 2282, 2010; activity increase over 3SD of controls, % at 10 µM;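 active means signal rise of at least 3 SD above the untreated control mean, in both duplicate wells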;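 further: counter screen of KCNQ2 potentiator hits so any rise reflects channel-independent effects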
KCNQ1 sel pot – human KCNQ1 channel potentiation off-target, confirmation, selectivity assay for KCNQ2 potentiator project, cell-based, CHO, FluxOR thallium flux | shares compounds with KCNQ2 enhance | CHO KCNQ1 stable, FluxOR thallium flux fluorescence; beyond 3SD, as % of vehicle-control signal | activation over 3SD threshold, % at 10 µM | 1,200 tested, 28% active;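 active means fluorescence ratio rise of at least 3 SD of vehicle wells above their mean, in both replicate wells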
KCNQ2 pot confirm – rat KCNQ2 channel potentiators, confirmation, cell-based, CHO, FluxOR thallium flux, duplicate. shares compounds with KCNQ2 enhance. 1,200 tested, 68% active. CHO-KCNQ2 cells, FluxOR thallium flux fluorescence. potentiation, less the hit threshold, % at 10 µM;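 active means fluorescence ratio rising 3 SD or more over the vehicle control mean in both replicates, plus primary screen hit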;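 further: peak minus minimum thallium fluorescence divided by baseline after K/Tl stimulus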
Kir21 spec – mouse Kir2.1 channel activation off-target, confirmation, selectivity assay for KCNQ2 potentiator project, cell-based, HEK293, FluxOR thallium flux; shares compounds with KCNQ2 enhance; HEK293 Kir2.1, FluxOR thallium flux fluorescence; activity over 3SD threshold, % at 10 µM; 1,200 tested, 2% active;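 active means fluorescence ratio rise of at least 3 SD above the vehicle-control mean, seen in both replicates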
KCNQ2 W236L MoA – potentiators of retigabine-insensitive KCNQ2 W236L, mechanism study for KCNQ2 potentiator project, cell-based, rat KCNQ2 W236L, CHO, automated patch clamp; AID 2558, 2010; automated patch clamp current; shares compounds with KCNQ2 enhance; current increase over 3SD of negative controls (%), stronger effect = higher value, % at 25 µM; 940 tested, 10% active;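 active means current increase at least 3 SD of the untreated controls above them in both duplicate recordings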
Large screens that a line does not name were inactive (follow-up assays come after a bar, where shown).

O=C(NNC(=S)NC(=O)c1ccc(Br)cc1)c1cccc([N+](=O)[O-])c1	KCNQ2 enhance 7.6 | Kir21 conf inh inactive | HEK293 Tl flux inactive | CHO-K1 Tl ctr inactive | KCNQ1 sel pot inactive | KCNQ2 pot confirm inactive | Kir21 spec inactive
Cc1ccccc1OCC(=O)NCCCNC(=O)c1cccnc1	none
COc1ccc(NC(=O)c2cc(C)nc3ccccc23)c(OC)c1	none (no result: KCNQ2 enhance)
CCCC1NC(C(=O)O)Cc2c1[nH]c1ccccc21 (stereo not given)	none (no result: KCNQ2 enhance)
Cc1ccc(-c2nc3c(Cl)cc(Cl)cc3c(=O)n2O)cc1	KCNQ2 enhance 16.6 | Kir21 conf inh inactive | HEK293 Tl flux 541.5% | CHO-K1 Tl ctr 4.1 | KCNQ1 sel pot 2.4 | KCNQ2 pot confirm 102.5 | Kir21 spec 0.8 | KCNQ2 W236L MoA inactive
CC1CN(C(=O)CCS(=O)(=O)c2ccccc2)CC(C)O1 (stereo not given)	none
Clc1ccc(SCCOCCN2CCCCCC2)cc1	none
N#CC1=C(SCc2ccccc2)NC(=O)CC1c1ccccc1 (stereo not given)	none (no result: KCNQ2 enhance) | Kir21 conf inh 41% | HEK293 Tl flux inactive
CCOc1cccc(NC(=O)C2CC(=O)N(C)C(=Nc3ccccc3)S2)c1 (stereo not given)	none
Cc1ccc(C(=O)Nc2nc(C(C)(C)C)cs2)s1	KCNQ2 enhance 6.6 | Kir21 conf inh inactive | HEK293 Tl flux inactive | CHO-K1 Tl ctr 18 | KCNQ1 sel pot inactive | KCNQ2 pot confirm inactive | Kir21 spec inactive | KCNQ2 W236L MoA inactive
CCOC(=O)Cc1csc(NC(=O)CSc2cc(Cl)ccc2Cl)n1	none (no result: KCNQ2 enhance)
Cc1cc(NC(=O)C2C3C(=O)N(CCC(C)C)C(C(=O)NCc4ccccc4)C34C=CC2(C)O4)no1 (stereo not given)	none (no result: KCNQ2 enhance)
CCc1ccc(O)c(N=Cc2ccccc2O)c1	none (no result: KCNQ2 enhance)
COc1ccc(C)cc1S(=O)(=O)N1CCCC(C(=O)NC2CC2)C1 (stereo not given)	none (no result: KCNQ2 enhance)
CCSc1cc(N2CCCC2)nc(-c2ccccc2Cl)n1	none (no result: KCNQ2 enhance)
COc1ccccc1NC(=O)CNC(=O)Cn1cnc2sc(C)c(C)c2c1=O	none (no result: KCNQ2 enhance)
CSC(=S)N/N=C(\C)c1ccccc1	KCNQ2 enhance 8.7 | Kir21 conf inh inactive | HEK293 Tl flux 288% | CHO-K1 Tl ctr inactive | KCNQ1 sel pot inactive | KCNQ2 pot confirm 26 | Kir21 spec inactive | KCNQ2 W236L MoA 9.3%
Cc1noc(/C=C/N(C)C)c1S(=O)(=O)N(C)Cc1ccc(F)cc1	none
CCOc1cc(CNCCO)cc(Br)c1OCc1cccs1	none | Kir21 conf inh 23% | HEK293 Tl flux inactive
Cc1ccccc1NC(=O)N1CCNC(=O)C1CC(=O)Nc1cc(Cl)ccc1Cl (stereo not given)	none
COc1ccc(-c2csc(NC(=S)NC(=O)c3cccs3)n2)cc1OC	none
Cc1cc(C)c(S(=O)(=O)Nc2ccc(O)cc2)cc1C	KCNQ2 enhance 10.2 | CHO-K1 Tl ctr inactive | KCNQ1 sel pot 1.5 | KCNQ2 pot confirm 40.3 | Kir21 spec inactive | KCNQ2 W236L MoA inactive
CCOc1ccc(CCNC(=O)CN(C)S(=O)(=O)c2cccs2)cc1OCC	none
CCOC(=O)C1=C(C)N=c2s/c(=C\c3ccc(OCC(=O)O)cc3)c(=O)n2C1c1ccccc1OC (stereo not given)	none
CC(NC(=O)C(=O)NCCN1CCN(C(=O)c2ccc([N+](=O)[O-])cc2)CC1)c1ccccc1 (stereo not given)	none
NNC(=O)[C@H](Cc1ccccc1)NC(=O)NCCc1ccccc1	none
C=CCOc1ccc(/C=C2\SC(=S)N(NS(=O)(=O)c3ccc(C)cc3)C2=O)cc1	KCNQ2 enhance 7.7 | Kir21 conf inh inactive | HEK293 Tl flux 158.5% | CHO-K1 Tl ctr 16.8 | KCNQ1 sel pot inactive | KCNQ2 pot confirm 17.1 | Kir21 spec inactive | KCNQ2 W236L MoA inactive
CCOc1ccc(NS(=O)(=O)c2ccc(OC)c(C)c2)cc1	none | Kir21 conf inh inactive | HEK293 Tl flux inactive
Cc1cccc(N2CCN(C(=O)c3ccc(N4CCCC4=O)cc3)CC2C)c1 (stereo not given)	none
CCCOc1cccc(-c2cc(-c3n[nH]c(=S)n3CC)c3ccccc3n2)c1	KCNQ2 enhance 26 | Kir21 conf inh inactive | HEK293 Tl flux inactive | CHO-K1 Tl ctr 115 | KCNQ1 sel pot inactive | KCNQ2 pot confirm inactive | Kir21 spec inactive
CCOC(=O)c1oc2ccccc2c1NC(=O)CN1CCOCC1	none
CCc1ccc(C2C(C#N)=C(N)C(C#N)(C#N)C3=CCC(C(C)(C)C)CC32)cc1 (stereo not given)	none | Kir21 conf inh inactive | HEK293 Tl flux inactive
Cc1ccc(C(=O)CSC2=C(C#N)C(c3ccco3)C3=C(CC(C)(C)CC3=O)N2)cc1 (stereo not given)	none
O=C1CC(O)(C(F)F)Oc2ccc3ccccc3c21 (stereo not given)	none
CC1CN(c2ccc([N+](=O)[O-])c(NCCOc3ccc(Cl)cc3)c2)CC(C)N1 (stereo not given)	KCNQ2 block -7 | Kir21 conf inh 67% | HEK293 Tl flux inactive
O=c1c2cc(Cl)ccc2nc(-c2ccc([N+](=O)[O-])cc2)n1O	KCNQ2 enhance 9.67 | Kir21 conf inh inactive | HEK293 Tl flux 308.0% | CHO-K1 Tl ctr inactive | KCNQ1 sel pot inactive | KCNQ2 pot confirm 41.8 | Kir21 spec inactive | KCNQ2 W236L MoA inactive
CCc1cc(Br)ccc1NC(=S)NCCc1ccccc1	none (no result: KCNQ2 enhance) | Kir21 conf inh 62% | HEK293 Tl flux inactive
O=C(N[C@@H](Cc1c[nH]c2ccccc12)C(=O)O)c1ccc(Cl)cc1	none
S=C(Nc1ccccc1Cl)N1CCCCCC1	none
